Laboratory results as given in PubChem BioAssay (NCATS).
Records with an inconclusive call do not appear. Active and inactive are the calls of the source. Calls come from the whole dose curve; as a rule, active = well fitted curve in the direction sought with a large enough effect; inconclusive = small, poorly fitted or top-dose-only effect, or another doubt; inactive = no such curve, though single readings can be large; an effect the other way counts as inactive or inconclusive.

Tests used:
[1] = biological target: Glutathione peroxidase 1 (Homo sapiens) (UniProt P07203); assay: Primary qHTS Assay for Inhibitors of Recombinant Selenoprotein Glutathione Peroxidase 1 (GPX1) (AID 1845191); note: nearly all actives have a fitted effect of over 65% in size
Sequence of Glutathione peroxidase 1 (Homo sapiens) (P07203 whole entry, looked up): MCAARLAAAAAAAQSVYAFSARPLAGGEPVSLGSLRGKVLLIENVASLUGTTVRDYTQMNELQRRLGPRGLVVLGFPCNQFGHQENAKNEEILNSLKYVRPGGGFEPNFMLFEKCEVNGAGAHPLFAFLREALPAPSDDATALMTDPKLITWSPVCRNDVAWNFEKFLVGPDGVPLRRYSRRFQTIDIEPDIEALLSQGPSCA
Method in brief: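 NADPH consumption tracked by fluorescence at 340/450 nm between t=0 and t=15 min, room temperature. Final mix: 10 nM GPX1, 100 nM glutathione reductase, 1 mM GSH, 0.5 mM NADPH, 0.5 mM cumene hydroperoxide, 0.01% BSA; 30 min compound–enzyme preincubation.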

[2] = biological target: Phospholipid hydroperoxide glutathione peroxidase GPX4 (Homo sapiens) (UniProt P36969); assay: Primary qHTS Assay for Inhibitors of Recombinant Selenoprotein Glutathione Peroxidase 4 (GPX4) (AID 1845192); note: nearly all actives have a fitted effect of over 65% in size
Sequence of Phospholipid hydroperoxide glutathione peroxidase GPX4 (Homo sapiens) (P36969 whole entry, looked up): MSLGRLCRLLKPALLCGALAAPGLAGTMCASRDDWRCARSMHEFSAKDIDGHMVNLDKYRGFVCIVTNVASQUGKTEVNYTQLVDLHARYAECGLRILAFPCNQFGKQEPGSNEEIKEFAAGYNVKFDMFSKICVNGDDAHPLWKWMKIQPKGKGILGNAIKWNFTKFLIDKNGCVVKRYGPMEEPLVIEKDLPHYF
Method in brief: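 NADPH consumption followed by fluorescence at 340/450 nm, t=0 and after 15 min at room temperature. Reaction started with cumene hydroperoxide (0.5 mM final) after 30 min compound–GPX4 preincubation; final 200 nM GPX4, 100 nM GR, 1 mM GSH, 0.5 mM NADPH.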

[3] = biological target: Luciferin 4-monooxygenase (Photinus pyralis) (UniProt P08659); assay: Primary firefly luciferase (FLuc) qHTS assay for identification of artifact compounds. (AID 1845220); note: nearly all actives have a fitted effect of over 60% in size
Method in brief: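 Compounds sat 15 min at room temperature with 10 uM luciferin and 10 uM ATP (pH 7.6 Tris acetate). Firefly luciferase (10 nM final) was then added, and luminescence was read 5 min later. Data normalized to no-enzyme and DMSO controls were Hill-fitted.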

[4] = Primary fluorescence-based thiol-reactive (MSTI) qHTS assay for identification of artifact compounds. (AID 1845221); note: nearly all actives have a fitted effect of over 65% in size; note: potency is the fitted concentration of half-maximal effect
Method in brief: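 Probe: MSTI 4 uM, PBS pH 7.4, 2% DMSO. Incubation 1 h, RT, light-protected. Readout fluorescence 525/598 nm.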

[5] = tested on: Nanoluciferase (engineered Oplophorus gracilirostris luciferase); assay: Primary Nanoluciferase (NLuc) qHTS assay for identification of artifact compounds. (AID 1845222); note: series mostly up to about 54 µM
Method in brief: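 Luminescence from secreted NLuc (filtered, 1:55-diluted S16 cell medium) read 5 min after Nano-Glo substrate; compounds preincubated 15 min, RT. Hill fits of inhibition normalized to DMSO and no-enzyme.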

[6] = Primary redox qHTS assay for identification of artifact compounds. (AID 1845223)
Method in brief: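 Redox-cycling detection via DTT (250 uM final) oxidation coupled to Amplex Red (25 uM)/HRP (250 mU/mL) in HBSS. 15 min preincubation plus 30 min after DTT, room temperature. Ex/Em 525/598 nm; 4-parameter Hill fit against DMSO and 10 uM DA3003.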

[7] = Quantitative High-Throughput drug screen in 47 multiple myeloma cell lines against the NCATS MIPE library collection: FR4_PLB cell viability assay (AID 1918924; note: nearly all actives have a fitted effect of over 35% in size; note: potency is the fitted concentration of half-maximal effect)
Method in brief: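 Myeloma cells (500 per well) were exposed to MIPE 4.0 compounds by pin transfer and incubated 48 hours at 37C, 5% CO2. Viability was read as ATP by CellTiter-Glo luminescence, normalised to DMSO (100%) and media-only (0%) wells.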

[8] = biological target: Metallo-beta-lactamase type 2 (Klebsiella pneumoniae) (UniProt C7C422); assay: qHTS to identify inhibitors of the New Delhi Metallo-beta-lactamase (NDM): assay validation screen against the NCATS LOPAC Collection (AID 1794843); note: series mostly up to about 38 µM
Sequence of Metallo-beta-lactamase type 2 (Klebsiella pneumoniae) (C7C422 whole entry, looked up): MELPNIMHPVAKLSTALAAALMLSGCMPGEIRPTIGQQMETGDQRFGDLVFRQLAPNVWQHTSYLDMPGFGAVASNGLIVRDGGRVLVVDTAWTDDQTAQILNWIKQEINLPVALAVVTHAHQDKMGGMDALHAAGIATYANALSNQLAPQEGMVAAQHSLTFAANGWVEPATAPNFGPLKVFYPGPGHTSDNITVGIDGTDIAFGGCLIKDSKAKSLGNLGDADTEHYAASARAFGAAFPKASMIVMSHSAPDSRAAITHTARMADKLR
Method in brief: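 Absorbance at 485 nm from nitrocefin turnover (50 uM solution added), read at plateau, gives the read-out. Compounds in DMSO were incubated first with 2 nM final NDM-1 in pH 7.0 HEPES buffer containing 1 uM ZnSO4 and 0.01% Tween20.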

[9] = Quantitative High-Throughput drug screen in 47 multiple myeloma cell lines against the NCATS MIPE library collection: Delta47_JCRB cell viability assay (AID 1918925; note: nearly all actives have a fitted effect of over 45% in size; note: potency is the fitted concentration of half-maximal effect)
Method in brief: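 Luminescent ATP measurement with CellTiter-Glo gives viability, scaled between DMSO-only wells (100%) and media-only wells (0%). Cells, 500 per well, faced library compounds for 48 hours at 37C.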

Measured: Potency

Cc1ccccc1C(=O)c1ccc(Nc2ccc(Br)cc2N)cc1Cl
active: [7] 6.62 µM
inactive: [1] | [2] | [3] | [4] | [5] | [6]

C=CCc1cccc(C=NNC(=O)CN2CCN(Cc3ccccc3)CC2)c1O
active: [9] 18.7 µM
inactive: [8] | [1] | [2]

Cc1nc2c([nH]1)CCN(C(=O)c1ccc(NC(=O)c3ccccc3-c3ccccc3)cc1)c1ccccc1-2
inactive: [1] | [2] | [3] | [4] | [5] | [6]

O=C1C(c2c(O)[nH]c3ccccc23)=Nc2ccccc21
inactive: [1] | [2] | [3] | [5] | [6]
active: [4] 0.184 µM | [7] 14.8 µM

CC1CNc2c(cccc2S(=O)(=O)N[C@@H](CCCN=C(N)N)C(=O)N2CC[C@@H](C)C[C@@H]2C(=O)O)C1 (stereo not given in full)
inactive: [1] | [2]

COC(=O)N1CCN(Cc2cccc(NC(=O)Nc3ccc(C)nc3)c2F)CC1
inactive: [1] | [2] | [3] | [4] | [5] | [6]

CN1CCC(COc2cnc(-c3cccc(Cn4nc(-c5cccc(C#N)c5)ccc4=O)c3)nc2)CC1
inactive: [1] | [2] | [3] | [4] | [5] | [6]
active: [7] 26.4 µM | [9] 0.209 µM

CC[C@H](C=C[C@@H](C)[C@H]1CC[C@H]2[C@@H]3CC=C4C[C@@H](O)CC[C@]4(C)[C@@H]3CC[C@]12C)C(C)C
inactive: [1] | [2]

Cc1ccc(C(=O)N(CCCN)[C@@H](c2oc3cc(Cl)ccc3c(=O)c2Cc2ccccc2)C(C)C)cc1
inactive: [1] | [2]

CN(C)CCOc1cc(-c2cn[nH]c2)ccc1NC(=O)C1COc2ccccc2O1 (stereo not given)
inactive: [1] | [2] | [3] | [4] | [5]

O=c1[nH]nc(OCCCc2ccc(Cl)cc2)c(NCc2cccnc2)c1Br
inactive: [1] | [2] | [3] | [4] | [5] | [6]
active: [7] 16.6 µM | [9] 4.18 µM

N#CC1(c2cccc(C(=O)Nc3cc(Oc4ccc5nc(NC(=O)C6CC6)sc5n4)ccc3F)c2Cl)CC1
active: [7] 10.5 µM
inactive: [1] | [2] | [3] | [4] | [5] | [6] | [9]

Cc1cnc(-c2cc(N3CCN(C(=O)CCS(C)(=O)=O)CC3)ncc2Cl)c(C)c1
inactive: [1] | [2] | [3] | [4] | [5] | [7] | [9]

Cc1cnc(Nc2cccc(CN3CCOCC3)c2)nc1Nc1cccc(S(=O)(=O)NC(C)(C)C)c1
active: [7] 14.8 µM | [9] 4.18 µM
inactive: [1] | [2] | [3] | [4] | [5] | [6]
